From PubChem BioAssay (NCI) come the findings set out here.

The structures appear in SMILES notation. This is part of a sample that, as a whole, favours compounds with a hit. Of some 83,000 tested, about 20% had one in any assay.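 Activity criterion: percent growth below 10, measured after cells in 96-well plates were exposed to a single compound concentration for 48 hours.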 Unmarked numbers belong to inactive results. Calls of active or inactive are those of the source.

Among the test systems are HCT-15 colon; HT29 colon; SNB-75 CNS; SNB-19 CNS; U251 CNS; PC-3 prostate; SK-MEL-5 melanoma; UACC-62 melanoma; SK-MEL-28 melanoma; SK-MEL-2 melanoma; EKVX NSCLC; SN12C renal; UO-31 renal; ACHN renal; CAKI-1 renal; A498 renal; CCRF-CEM leukemia; MOLT-4 leukemia; TK-10 renal.
What all share (assay): NCI-60 one-dose screen, 48 h (100 = growth as untreated, 0 = no growth, -100 = all killed)
Details in all cases: 10 µM unless noted

As to `Cc1ccc(NC(=O)c2cc3ccccc3cc2O)c(C)c1`, the growth is 77.4% in the assay with HCT-15 colon; 104% in the assay on HT29 colon; 96.8% in the assay on SNB-75 CNS; 105% in the assay on SNB-19 CNS; 97.5% in the assay on U251 CNS; 35.9% in the assay with PC-3 prostate. In addition, the growth is 49.4% with SK-MEL-5 melanoma; 66.1% in the assay with UACC-62 melanoma; 81.9% in the assay on SK-MEL-28 melanoma; 91.8% with SK-MEL-2 melanoma; 79.6% in the assay with EKVX NSCLC; 89.7% with SN12C renal. The growth was 69.2% in the assay on UO-31 renal; 91.7% in the assay on ACHN renal; 66.5% with CAKI-1 renal; 68.4% in the assay on A498 renal; 67.8% with CCRF-CEM leukemia; 104% in the assay on MOLT-4 leukemia.
In the case of `COc1ccc(C2CC(n3ccnc3)c3cc(OC)c(OC)c(OC)c32)cc1O` (stereo unspecified), the growth in the assay with HCT-15 colon is 59.9%; in the assay with HT29 colon, 102%; in the assay with SNB-75 CNS it was 90.2%; in the assay with SNB-19 CNS it was 93.7%; with U251 CNS, 80.4%; in the assay with PC-3 prostate it was 60.7%. For the same molecule, the growth in the assay on SK-MEL-5 melanoma was 53.1%; in the assay on UACC-62 melanoma, 65.5%; in the assay on SK-MEL-28 melanoma, 78.3%; in the assay with SK-MEL-2 melanoma, 89.6%; in the assay on EKVX NSCLC it was 101%; with SN12C renal it was 104%. Moreover, the growth in the assay on UO-31 renal was 79.9%; with TK-10 renal, 101%; with ACHN renal, 86.4%; in the assay on CAKI-1 renal it was 74.5%; in the assay on A498 renal, 88.3%; in the assay on CCRF-CEM leukemia, 90.9%. In addition, in the assay with MOLT-4 leukemia, the growth was 90%.
For `Cc1ccc2nc(-c3ccc(C(=O)N/N=C/c4ccc([N+](=O)[O-])cc4)cc3)[nH]c2c1`, the growth was 102% in the assay with HCT-15 colon; 102% with HT29 colon; 97.1% in the assay on SNB-75 CNS; 104% in the assay on SNB-19 CNS; 107% in the assay with U251 CNS; 98.2% with PC-3 prostate. The growth was 98.5% with SK-MEL-5 melanoma; 97.4% in the assay with UACC-62 melanoma; 112% in the assay on SK-MEL-28 melanoma; 116% in the assay with SK-MEL-2 melanoma; 108% in the assay on EKVX NSCLC; 106% with SN12C renal. In addition, the growth with UO-31 renal was 86.4%; with TK-10 renal, 127%; in the assay with ACHN renal, 104%; in the assay on CAKI-1 renal, 97.4%; in the assay with A498 renal it was 82.8%; with CCRF-CEM leukemia it was 95.3%. The growth in the assay on MOLT-4 leukemia was 93.4%.
Consider `c1csc(-c2cn3nc(-c4c[nH]c5ccccc45)sc3n2)c1`, for which the growth was 21.6% in the assay on HCT-15 colon; 6.1% (active) with HT29 colon; -4.32% (active) in the assay on SNB-75 CNS; 28.7% in the assay on SNB-19 CNS; 23.7% in the assay on U251 CNS; 26.5% with PC-3 prostate. The growth is 19.5% with SK-MEL-5 melanoma; 32.5% with UACC-62 melanoma; 48.5% with SK-MEL-28 melanoma; 37.2% in the assay with SK-MEL-2 melanoma; 36% with EKVX NSCLC; 34.2% with SN12C renal. Further, the growth with UO-31 renal is 30.7%; with TK-10 renal it was 50.5%; in the assay on ACHN renal, 42.2%; with CAKI-1 renal, 29.8%; with A498 renal, 20.8%; with CCRF-CEM leukemia it was 10.7%. Also, the growth with MOLT-4 leukemia was 27.2%.
`CC(C)c1ccc2c(c1)CC[C@H]1[C@](C)(C(=O)OCC#CCN3CCCC3)CCC[C@]21C`: the growth in the assay with HCT-15 colon is 42.7%; with HT29 colon, 36.8%; in the assay on SNB-75 CNS, 88.6%; with SNB-19 CNS it was 86.8%; in the assay on U251 CNS it was 69.2%; in the assay with PC-3 prostate it was 61.9%. Further, the growth in the assay on SK-MEL-5 melanoma is 64.7%; with UACC-62 melanoma it was 55.4%; in the assay with SK-MEL-28 melanoma it was 76%; in the assay on SK-MEL-2 melanoma, 103%; in the assay on EKVX NSCLC, 74.8%; with SN12C renal, 71.5%. Besides, the growth in the assay with UO-31 renal was 60.7%; with TK-10 renal it was 98.6%; in the assay with ACHN renal, 86.2%; in the assay with CAKI-1 renal, 94.5%; with A498 renal, 105%; in the assay on CCRF-CEM leukemia it was 6.39% (active). The growth in the assay on MOLT-4 leukemia was 72.7%.
Regarding `N#Cc1ccccc1-c1ccc(CN2C(=O)S/C(=C\c3ccc(Br)cc3)C2=O)cc1`, the growth in the assay on HCT-15 colon was 98.7%; in the assay with HT29 colon, 104%; in the assay with SNB-75 CNS, 82.8%; in the assay on SNB-19 CNS, 93.5%; in the assay on U251 CNS it was 96.4%; in the assay on PC-3 prostate it was 99.9%. Further, the growth was 98.7% in the assay with SK-MEL-5 melanoma; 88.7% in the assay with UACC-62 melanoma; 108% in the assay on SK-MEL-28 melanoma; 102% with SK-MEL-2 melanoma; 87.8% in the assay with EKVX NSCLC; 91.6% with SN12C renal. In addition, the growth is 91% with UO-31 renal; 110% with TK-10 renal; 104% in the assay on ACHN renal; 85.4% with CAKI-1 renal; 107% with A498 renal; 100% in the assay on CCRF-CEM leukemia. Also, the growth with MOLT-4 leukemia was 106%.
For `C/C(=N\Nc1ccccc1)c1ccc(NC2=CC(=O)c3ccccc3C2=O)cc1`, the growth in the assay on HCT-15 colon is 31.9%; in the assay with HT29 colon, 75.3%; in the assay on SNB-75 CNS, 51.1%; with SNB-19 CNS, 85.7%; in the assay with U251 CNS, 45.8%; with PC-3 prostate, 40.1%. Further, the growth with SK-MEL-5 melanoma is -10.5% (active); with UACC-62 melanoma it was -7.92% (active); with SK-MEL-28 melanoma, 65.9%; in the assay with SK-MEL-2 melanoma, 55.6%; in the assay with EKVX NSCLC it was 74%; in the assay on SN12C renal it was 63.5%. Besides, the growth in the assay with UO-31 renal is 38.8%; with TK-10 renal, 81.5%; with ACHN renal, 48.2%; in the assay on CAKI-1 renal, 43.8%; with A498 renal it was 110%; in the assay on CCRF-CEM leukemia, 62.7%. In addition, in the assay with MOLT-4 leukemia, the growth is 63%.
On to `COC(=O)/C=C1/SC(=Nc2ccc(F)cc2)N(CCc2c[nH]c3ccc(O)cc23)C1=O`, for which the growth in the assay on HCT-15 colon is 23.6%; in the assay with HT29 colon, 36.7%; with SNB-75 CNS, 43.2%; with SNB-19 CNS, 46.6%; in the assay with U251 CNS it was 25.6%; in the assay with PC-3 prostate, 33.3%. Further, the growth with SK-MEL-5 melanoma is 44.9%; in the assay with UACC-62 melanoma it was 23.5%; in the assay on SK-MEL-28 melanoma it was 51.8%; in the assay with SK-MEL-2 melanoma, -0.819% (active); with EKVX NSCLC, 55.9%; in the assay with SN12C renal, 42.5%. For the same molecule, the growth in the assay with UO-31 renal is 46.4%; in the assay with TK-10 renal it was 84%; with ACHN renal, 33.8%; in the assay on CAKI-1 renal, 52.1%; with A498 renal, 49.8%; with CCRF-CEM leukemia it was 3.69% (active). In addition, in the assay on MOLT-4 leukemia, the growth is 0.14% (active).
